# Assay outcomes from PubChem.
# Rows were chosen to be rich in hits. Some 0.44% of all compounds tested hit in one or more screens of this group.
# EPAC2 antag: blocks human EPAC2 exchange factor | AID 720708 | hit rate 0.18% among 360,000 | Q8WZA2 | EPAC2 GEF exchange of Rap1B-BODIPY-GDP, fluorescence | Potency, µM (doses to about 114 µM), most hits filed as inhibitors; note: nearly all actives have a fitted effect of over 45% in size
# EPAC2 ag: activates human EPAC2 exchange factor; Q8WZA2; EPAC2 activation, biochemical qHTS; response scale: 100% = 6.5 mM cAMP response; Potency, µM (series often up to 154 µM), actives largely listed as activators; hit rate 0.079% among 360,000; note: nearly all actives have a fitted effect of over 50% in size
#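 Guanine nucleotide exchange by EPAC2 is measured as reduced fluorescence of BODIPY-GDP once it is released from 250 nM Rap1B. Plates are read kinetically for 30 min at room temperature; results are scaled to 6.5 mM cAMP.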
# EPAC1 ag: activates human EPAC1 exchange factor. EPAC1 agonist qHTS, biochemical assay; response scale: 100% = response to 6.5 mM cAMP. O95398. hit rate 0.073% among 360,000. Potency, µM (series often up to 154 µM), most hits filed as activators; note: nearly all actives have a fitted effect of over 60% in size
#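 Compounds were pinned as a concentration titration into mixtures of EPAC1 (100 nM), BODIPY-GDP-loaded Rap1B (250 nM) and GDP (50 uM). After 5 min at room temperature, fluorescence was followed for 30 min; activity was scaled to 6.5 mM cAMP.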
# EPAC1 antagonist: EPAC1 (human) antagonism; Potency, µM (top dose mostly 115 µM), hits mostly inhibitors; O95398; EPAC1 GEF assay, Rap1b-BODIPY-GDP exchange fluorescence; hit rate 0.14% among 360,000; note: nearly all actives have a fitted effect of over 50% in size
# USP1-UAF1 inh: blocks the human USP1/UAF1 deubiquitinase complex; recombinant USP1/UAF1, Ub-Rhodamine cleavage fluorescence; Potency, µM (titrated, usually from 57.1 µM), actives largely listed as inhibitors; hit rate 0.23% among 390,000; note: nearly all actives have a fitted effect of over 60% in size
#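 Step one: compound is pinned into 1nM USP1/UAF1 in HEPES pH 7.8 buffer with TCEP. Step two: 15 min room-temperature incubation. Step three: Ub-Rho (150nM final) starts cleavage, tracked by fluorescence over six one-minute reads.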
# Numbers stand for hits; i = inactive; ? = inconclusive; nt = no result given. Calls come from the whole dose curve; as a rule, active = well fitted curve in the direction sought with a large enough effect; inconclusive = small, poorly fitted or top-dose-only effect, or another doubt; inactive = no such curve, though single readings can be large; an effect the other way counts as inactive or inconclusive.
SMILES,EPAC2 antag,EPAC2 ag,EPAC1 ag,EPAC1 antagonist,USP1-UAF1 inh
COc1cccc2c1C(=O)c1c(O)c3c(c(O)c1C2=O)C[C@@](O)(C(=O)CO)C[C@@H]3OC1CC(N)C(O)C(C)O1 (stereo partly drawn),i,i,?,i,?
COc1ccc(-n2c(=O)c(CCC(=O)N3CCN(c4cccc(OC)c4)CC3)nc3ccccc32)cc1,i,i,i,i,i
COc1cc(OC)c(-c2cc(C(=O)O)ccc2OC)c(OC)c1,i,i,i,89µM,i
COc1cc(Nc2ccn3nc(-c4ccc(F)cc4)cc3n2)cc(OC)c1OC,i,i,i,i,nt
CCCCCCc1cc2cc(-c3nnc(-c4cc(OC)c(OC)c(OC)c4)o3)c(=O)oc2cc1O,i,?,i,i,i
CCOc1ccccc1NC(=O)c1ccc2c(c1)C(=O)N(CC)C2=O,i,i,i,i,i
CCOC(=O)c1c(NC(=O)c2ccco2)n(C2CCCCC2)c2nc3ccccc3nc12,i,i,i,i,16µM
CN1CCC/C1=C/C=C1\SC(=S)NC1=O,i,112µM,63µM,i,25µM
O=C(NCC(c1ccco1)N1CCCCC1)c1cccc(NS(=O)(=O)c2ccc(Br)cc2)c1 (stereo not drawn),i,i,126µM,?,i
CCc1ccc(S(=O)(=O)Nc2cc(SCC(=O)O)c(O)c3ccccc23)cc1,?,i,?,89µM,?
CCCCNC1=CC(=O)C(=O)c2ccccc21,i,i,i,?,25µM
CN(C)C(CNC(=O)c1ccc(S(=O)(=O)Nc2cccc(C(F)(F)F)c2)cc1)c1ccco1 (stereo not drawn),i,i,i,i,i
COc1ccc(C(=O)O)cc1S(=O)(=O)Nc1ccccc1C(=O)NCc1ccc2c(c1)OCO2,i,i,i,i,i
O=C(Cc1ccc(-c2ccccc2)cc1)NCCS(=O)(=O)N1CCN(c2ccc(F)cc2)CC1,nt,nt,nt,nt,i
Cc1ccc(S(=O)(=O)/N=C2\C=C(NS(=O)(=O)c3ccccc3)C(=O)c3ccccc32)c(C)c1,?,i,i,i,i
CCOc1ccccc1NC(=O)CSc1nc2nc(-c3cccs3)cc(C(F)(F)F)c2c(=O)[nH]1,i,i,i,i,i
Cc1ccc(S(=O)c2ccc([N+](=O)[O-])c3nonc23)cc1 (stereo not drawn),50µM,i,i,?,16µM
CC(=O)Nc1ccc(S(=O)(=O)N2CCNC(=O)C2)cc1,i,i,i,i,i
COc1ccc(-n2nnc(C(=O)Nc3ccccc3F)c2N)cc1,nt,nt,nt,nt,i
CCCCn1c(NC(=O)c2ccccc2Cl)c(C#N)c2nc3ccccc3nc21,?,i,i,?,14.1µM
CCc1nc2ccc(C(=O)N(C)Cc3ccco3)cn2c1N(C)CCCc1ccccc1,?,i,i,i,nt
CCOc1ccc(S(=O)(=O)Nc2ccc(O)c(Sc3ncn[nH]3)c2)cc1,i,i,i,i,i
CCOc1ccccc1C=C1SC(=S)NC1=O,?,i,i,?,?
CN1CCCc2cc(C=O)ccc21,i,i,i,i,i
Cc1cc(Br)c2c(c1)[C@](O)(c1cn(C)c3ccccc13)C(=O)N2C,22.4µM,i,i,i,nt
SMILES,EPAC2 antag,EPAC2 ag,EPAC1 ag,EPAC1 antagonist,USP1-UAF1 inh
C=CCN1C(=O)/C(=C/c2ccc(OC(C)=O)c(OCC)c2[N+](=O)[O-])SC1=S,i,i,i,70.8µM,14.1µM
O=C1NC(=S)SC1=Cc1cc(Br)ccc1O,79µM,i,i,56µM,i
N#C/C(=C\c1ccc(O)c([N+](=O)[O-])c1)c1nc2ccccc2s1,?,i,i,?,?
CN1/C(=C\C=C2/SC(=S)NC2=O)C(C)(C)c2ccccc21,i,63µM,63µM,i,25µM
CCOc1ccc(NC(=O)CN2C(=O)C(c3ccccc3)=NC23CCCCCC3)cc1,nt,nt,nt,nt,i
Cc1cc(C(=O)Nc2ccon2)c(C)o1,i,i,i,50µM,i
O=C(NCc1ccco1)c1cccc2c1C(=O)c1ccc(N3CCC(Cc4ccccc4)CC3)cc1S2(=O)=O,i,i,i,i,28µM
N#Cc1c(NC(=O)c2ccccc2Cl)n(Cc2ccccc2)c2nc3ccccc3nc12,44.7µM,i,i,35.5µM,25.1µM
CNc1cncc(-c2cccc(C(=O)N(C)C)c2)n1,i,i,i,i,nt
COc1ccc(/C(N)=N/OC(=O)c2ccc(C)c([N+](=O)[O-])c2)cc1,i,10µM,i,i,i
COc1cc(S(=O)(=O)N(Cc2cccs2)CC2CCCO2)ccc1-n1cnnn1 (stereo not drawn),i,i,i,i,i
Oc1ccc(NCc2cccc(OCc3ccccc3)c2)cc1,?,i,i,32µM,?
Cc1ccc(S(=O)(=O)/N=C2\C=C(Nc3ccc(O)cc3)C(=O)c3ccccc32)cc1,i,i,i,?,11µM
CCCCCCc1cc2cc(-c3nnc(-c4ccccc4O)o3)c(=O)oc2cc1O,i,?,?,i,8.91µM
CC(=O)C1=C(c2ccc(C)cc2)N(C(C)=O)n2c(nnc2-c2ccccc2)S1,nt,nt,nt,nt,i
O=C1NC(=S)SC1=Cc1ccccc1Br,40µM,i,i,32µM,i
CC(=O)Oc1c(Sc2ccccc2[N+](=O)[O-])c(C)nn1C(C)(C)C,50.1µM,i,i,?,i
CCn1c2ccccc2c2cc(NC(=O)c3ccc(=O)oc3)ccc21,i,100µM,i,i,?
FC(F)(F)c1ccccc1Cc1c(-c2ccc(Cl)cc2)nc2ccc(Cl)cn12,56µM,i,i,i,nt
O=C1NC(=S)SC1=Cc1cccs1,?,i,i,?,?
CCOc1ccc2nc(NC3=NC(c4ccc(OC)cc4)CC(=O)N3)nc(C)c2c1 (stereo not drawn),31.6µM,?,?,50.1µM,?
CC(C)(C)OC(=O)N1CCN(C(=O)c2[nH]cnc2C(=O)Nc2cccc(Cl)c2)CC1,i,i,i,i,i
